Lassa entry inh: blocks Lassa virus binding to or entry into cells. Lassa virus pseudotype entry inhibition, cell reporter. Potency, µM (series often up to 37.9 µM), usual class: inhibitors. 300,000 compounds, 1.2% hits; calls by dose curve; tested in HEK293 cells; note: nearly all actives have a fitted effect of over 50% in size
Marburg entry inh: blocks Marburg virus binding to or entry into cells; 300,000 compounds, 1.8% hits; Marburg virus pseudotyped entry inhibition, cell reporter; Potency, µM (top dose mostly 37.8 µM), most hits filed as inhibitors; AID 540276; calls by dose curve; tested in HEK293 cells
Vaccinia mCherry: vaccinia inhibition (mCherry reporter); Vaccinia virus mCherry reporter infection, fluorescence; AID 720579; Potency, µM (series often up to 36.5 µM), hits mostly inhibitors; 310,000 compounds, 0.63% hits; calls by dose curve; tested in A549 cells; note: nearly all actives have a fitted effect of over 35% in size
VACV Venus inh: vaccinia inhibition (Venus reporter); Vaccinia virus Venus reporter expression, fluorescence; AID 720580; Potency, µM (top dose mostly 36.5 µM), most hits filed as inhibitors; 330,000 compounds, 0.46% hits; calls by dose curve; tested in A549 cells; note: nearly all actives have a fitted effect of over 30% in size
Sm TGR inh: S. mansoni TGR enzyme inhibition; Q962Y6; purified TGR, DTNB reduction, TNB absorbance 405 nm; Potency, µM (highest dose often 114 µM), actives largely listed as inhibitors; 360,000 compounds, 3% hits; active = well fitted inhibition curve with a large enough effect; inconclusive = small, poorly fitted or top-dose-only effect; inactive = no such curve, though single readings can be large or run the other way; note: nearly all actives have a fitted effect of over 60% in size
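First, TGR (20 nM dispensed) and NADPH were mixed with compound. Second, a 15 min room-temperature incubation followed. Third, further NADPH and then DTNB were added to start the reaction. Finally, TNB absorbance was monitored kinetically.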
FMDV antiviral: blocks foot and mouth disease virus. FMDV antiviral cell-based qHTS. Potency, µM (doses to about 57.9 µM), hits mostly inhibitors. 410,000 compounds, 1.2% hits; calls by dose curve; tested in HEK293T cells; note: read-out not given here; nearly all actives have a fitted effect of over 45% in size
Large screens that a line does not name were inactive; ! = not confirmed by another sample. Most compounds without a hit are left out; they make up all but 5.4% or so of the library.

Cn1cnc([N+](=O)[O-])c1Sc1nc2ccccc2[nH]1	Lassa entry inh inconclusive, Vaccinia mCherry inconclusive, Sm TGR inh 1.4µM, FMDV antiviral inconclusive
COc1ccc(C(=O)Nc2nnc(SCc3cc(=O)n4cccc(C)c4n3)s2)cc1	none (no result: Marburg entry inh)
COc1cc(CN2C(=O)CC[C@@H]3CN(Cc4ccccn4)CC[C@@H]32)cc(OC)c1OC	none (no result: Lassa entry inh, Marburg entry inh, Sm TGR inh)
O=C1N/C(=C/c2ccc(N3CCOCC3)o2)C(=O)N1c1cccc(Cl)c1	Marburg entry inh inconclusive, Sm TGR inh 2.8µM (no result: Vaccinia mCherry, VACV Venus inh)
CCOc1ccc(Oc2nc(NCC(C)C)nc(NC(C)(C)C)n2)nn1	none
CC(=O)c1ccc(NC(=O)CC2Nc3cccc4cccc(c34)NC2=O)cc1 (configuration not stated)	Vaccinia mCherry inconclusive, VACV Venus inh inconclusive, Sm TGR inh 17.8µM
C/C=C\C=C\C(=O)Nc1cccc(C2=NOC3(C2)C[C@H](C(N)=O)N(C(=O)c2ccccc2C(=O)c2ccccc2)C3)c1 (some centres not stated)	Sm TGR inh 3.2µM (no result: Lassa entry inh, Marburg entry inh)
Cc1nc(NCc2c(F)cccc2F)sc1-c1ccn(CCN2CCOCC2)n1	none (no result: Lassa entry inh, Marburg entry inh, Sm TGR inh)
COc1ccc(C)cc1NC(=O)N1CCC(CN2CCOCC2)CC1	none (no result: Marburg entry inh)
C#CCSc1nnc(-c2ccc(C)cc2)o1	Lassa entry inh inconclusive, Marburg entry inh inconclusive, Vaccinia mCherry 10µM, VACV Venus inh inconclusive
C=CCn1c(SCC(=O)NC2CC2)nc2ccccc2c1=O	none (no result: Lassa entry inh, Marburg entry inh, Vaccinia mCherry, VACV Venus inh)
CCCC(=O)C1=C(c2cccc(OC)c2)N(C(=O)CCC)n2c(C)nnc2S1	Vaccinia mCherry inconclusive (no result: Marburg entry inh)
COc1cc(=O)n2c(c1C(=O)NC(C)c1ccco1)CCN(Cc1ccccc1Cl)CC2 (configuration not stated)	none (no result: Lassa entry inh, Marburg entry inh, Sm TGR inh)
Cc1[nH]c2ccccc2c1C(C[N+](=O)[O-])c1ccco1 (configuration not stated)	Marburg entry inh inconclusive, Sm TGR inh 22µM
COc1ccc(-c2nc(CS(=O)CC(=O)NC(C)CCc3ccccc3)c(C)o2)cc1OC (configuration not stated)	Sm TGR inh 32µM (no result: Lassa entry inh, Marburg entry inh, Vaccinia mCherry, VACV Venus inh)
Cc1ccc(C)c(C(=O)N2CCC(C3(c4ccccn4)NC(=O)N(CC4CCCO4)C3=O)CC2)c1 (configuration not stated)	none (no result: Lassa entry inh, Marburg entry inh, Sm TGR inh)
CC(=O)NCCNC(=O)c1ccc(Sc2ccccc2)c([N+](=O)[O-])c1	none (no result: Lassa entry inh, Marburg entry inh)
COc1cc(CN(C(=O)COc2ccccc2)c2ccccn2)cc(OC)c1OC	none
NC(CO)C(=O)NNCc1ccc(O)c(O)c1O (configuration not stated)	Lassa entry inh inconclusive, Marburg entry inh 5µM!, Sm TGR inh 0.32µM
CCOC(=O)C1=C(C)N=c2s/c(=C\c3ccc(OCC(=O)O)cc3)c(=O)n2C1c1ccc(OC(C)C)cc1 (configuration not stated)	Marburg entry inh inconclusive, FMDV antiviral 40µM
COC(=O)c1ccc(Cl)cc1NC(=O)Nc1nnc(N2CCCC2)s1	none
c1ccc(-c2ccc(-c3n(-c4ccccn4)c4ccccc4[n+]3-c3ccccn3)cc2)cc1	Lassa entry inh inconclusive, Marburg entry inh inconclusive, FMDV antiviral 14µM (no result: Vaccinia mCherry, VACV Venus inh)
COc1ccc(CNC(=O)c2cnn(-c3nccc(-c4ccco4)n3)c2C)cc1OC	Vaccinia mCherry inconclusive (no result: Lassa entry inh, Marburg entry inh, Sm TGR inh)
C=CCn1c(SCC(=O)Nc2ccccc2F)nc2ccccc2c1=O	Sm TGR inh 79µM (no result: Lassa entry inh, Marburg entry inh, Vaccinia mCherry, VACV Venus inh)
NC(=O)c1nsc(C(=O)N(c2ccccc2)C(C(=O)NCc2ccc(F)cc2)c2ccc(O)cc2)c1N (configuration not stated)	Lassa entry inh 2.2µM, Marburg entry inh inconclusive
O=S(=O)(c1cccs1)N1CCC(CO)(Cc2ccc(Cl)cc2)CC1	Lassa entry inh inconclusive, Marburg entry inh 7.9µM, Vaccinia mCherry inconclusive, FMDV antiviral inconclusive
CCc1ccc(N(CC)C(=O)c2ccc3c(=O)n4c(nc3c2)CCCCC4)cc1	Vaccinia mCherry inconclusive, VACV Venus inh inconclusive, FMDV antiviral 39.8µM
CC(=O)c1ccc(NC(=O)CSc2ccc(-c3ccco3)nn2)cc1	Sm TGR inh 22.4µM
Cc1ccc(-c2nn3c(C)nnc3s2)cc1NCc1c(F)cccc1Cl	Lassa entry inh inconclusive, Marburg entry inh 9.2µM (no result: FMDV antiviral)
COc1ccccc1/C=C/C(=O)c1ccccc1	Sm TGR inh inconclusive (no result: Lassa entry inh, Marburg entry inh)
Nc1ccn(C2OC(CO)C(O)C2F)c(=O)n1 (configuration not stated)	Vaccinia mCherry inconclusive, VACV Venus inh inconclusive (no result: Lassa entry inh, Marburg entry inh, Sm TGR inh)
O=C(Nc1cccc(C(=O)O)c1)Nc1cccc2ccccc12	Lassa entry inh inconclusive, Marburg entry inh inconclusive
CCOC(=O)c1c(-c2ccccc2)csc1NC(=O)CSc1nc(N)cc(N)n1	Marburg entry inh inconclusive, VACV Venus inh inconclusive, FMDV antiviral 18µM
COc1cc(/C=C/CN2CCC(Oc3ccc(C(=O)N4CCCC4)cc3)CC2)ccc1O	Sm TGR inh 17.8µM (no result: Lassa entry inh, Marburg entry inh, Vaccinia mCherry, VACV Venus inh)
Cn1cc(C(=O)NCc2ccccc2Cl)c(=O)c2cc(S(=O)(=O)N3CCCCCC3)ccc21	none
O=C(NC(n1ccc(=O)[nH]c1=O)C(Cl)(Cl)Cl)C12CC3CC(CC(C3)C1)C2 (configuration not stated)	Lassa entry inh inconclusive, Sm TGR inh 40µM
CC(C)c1ccc(OCCCCN2CCCCC2)cc1	Marburg entry inh 11µM
O=C(CCS(=O)(=O)c1ccccc1)Nc1nc2cc3c(cc2s1)OCO3	Vaccinia mCherry inconclusive, VACV Venus inh inconclusive, Sm TGR inh 10µM
Cc1cc(S(=O)(=O)Nc2ccc(-c3ccc(N4CCCCC4)nn3)cc2)c(C)cc1Cl	Lassa entry inh inconclusive (no result: Marburg entry inh)
Cc1ccc2nc(-c3ccccc3)cn2c1	Lassa entry inh 0.316µM, Marburg entry inh 0.447µM, FMDV antiviral 1.78µM
Cc1ccc(NC(=O)c2cc(N3C(=O)C=CC3=O)ccc2N2CCOCC2)cc1	Sm TGR inh 0.71µM, FMDV antiviral inconclusive (no result: Lassa entry inh)
CCOC(=O)c1oc2cc(O)ccc2c(=O)c1-c1ccccc1OC	none
Cn1c(=O)c2c(nc(N3CCOCC3)n2Cc2ccccc2)n(C)c1=O	none
Oc1ccc2c3c1O[C@H]1c4[nH]c5c(c4C[C@@]4(O)[C@@H](C2)N(CC2CC2)CC[C@]314)C[C@]1(O)[C@H]2Cc3ccc(O)c4c3[C@@]1(CCN2CC1CC1)[C@@H]5O4	none (no result: Lassa entry inh, Vaccinia mCherry, VACV Venus inh, Sm TGR inh)
CCOC(=O)C1=CN(CCc2cn(Cc3ccccc3)nn2)C(=O)NC1c1ccccc1 (configuration not stated)	none (no result: Lassa entry inh, Vaccinia mCherry, VACV Venus inh, Sm TGR inh, FMDV antiviral)
Cc1ccc(-c2noc(CCCC(=O)NCc3ccco3)n2)cc1	none
COC(=O)CC=C1c2ccccc2OC[C@@H](OC)[C@H]1C	none (no result: Lassa entry inh, Vaccinia mCherry, VACV Venus inh, Sm TGR inh, FMDV antiviral)
CCOc1ccc(Nc2nc(C)c(NC(=O)c3cccc(OC)c3)c(Nc3ccc(OCC)cc3)n2)cc1	Marburg entry inh 11µM, FMDV antiviral inconclusive
Cc1ccccc1C(=O)Nc1ccc2nc(SCC(=O)N3CCc4ccccc43)sc2c1	Lassa entry inh inconclusive, Marburg entry inh inconclusive
COc1ccc(N2CC(NC(=O)c3cc4ccccc4o3)CC2=O)cc1OC (configuration not stated)	none (no result: Marburg entry inh)
CC(/C=N/NC(=O)CN1CCN(Cc2ccc(Cl)cc2)CC1)=C\c1ccco1	Marburg entry inh inconclusive, Sm TGR inh 79µM, FMDV antiviral inconclusive
COc1cc(C=CC(=O)c2cc(OC)c(OC)c(OC)c2)cc(OC)c1OC	Lassa entry inh 7.9µM, Marburg entry inh inconclusive, VACV Venus inh inconclusive, FMDV antiviral 13µM (no result: Sm TGR inh)
CCc1ccc2nc(N3CCC(C(=O)N4CCC5(CC4)OCCO5)CC3)sc2c1	none
COc1cccc(S(=O)(=O)c2nc(C)c3c(n2)CCC3)c1	FMDV antiviral 13µM (no result: Lassa entry inh, Marburg entry inh, Vaccinia mCherry, VACV Venus inh, Sm TGR inh)
